The entries come from a sample that favours hits as a whole.
GC-A act – GC-A (human) enzyme activation | HEK293 GC-A cells, cGMP TR-FRET, EC30 ANP; 0% at EC30 ANP, 100% saturating ANP | 370,000 tested, 0.14% active | activation, % at 10 µM | P16066; in the data active = activation above about 40%
ALR H2O2 inh – human ALR oxidase inhibition via reduced H2O2. 290,000 tested, 3.8% active. inhibition, % (concentration not given with the values). purified ALR, DTT oxidation, H2O2 HRP-luminol luminescence;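 active = mean replicate inhibition above about 79%, with every replicate also reaching it, limit read from the data; inconclusive = only one of the two criteria met; inactive = mean below limit and not every replicate reaching it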
GC-B act – GC-B (human) receptor activation; HEK293-GC-B cells, CNP EC30, cGMP TR-FRET; 0% at EC30 CNP, 100% saturating CNP; 370,000 tested, 0.11% active; P20594; activation, % at 10 µM;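 active = activation at 10 µM reaching about 35% in either raw or pattern-adjusted values, limit read from the data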
HDAC3 inh – human HDAC3 inhibition; O15379; recombinant HDAC3, fluorogenic peptide/trypsin coupled, fluorescence; inhibition, % at 8.3 µM; 320,000 tested, 0.15% active; AID 2718; in the data active = inhibition above about 26%, passing the limit was not always enough; inconclusive = no clear call, values can overlap the other calls
Active calls of the source: *.

What do the screens show for `Cc1nc2ccc(NS(=O)(=O)c3ccc4c(c3)OCCO4)cc2s1`?
GC-A act: 3; ALR H2O2 inh: -3; GC-B act: 8; HDAC3 inh: 18

Results for N#Cc1c(-c2ccccc2)nc(SCC(=O)Nc2ccc(OC(F)(F)Cl)cc2)[nH]c1=O ?
GC-A act: -1; ALR H2O2 inh: 99*; GC-B act: -2; HDAC3 inh: -9

Results for COc1ccc(NC(=O)C2CCCCN2N)cc1OC (centres undefined) ?
GC-A act: 1; ALR H2O2 inh: -13; GC-B act: -3; HDAC3 inh: 5

How did O=C(N/N=C/c1cc(Br)c(O)c(Br)c1)c1cccnc1 do in these assays?
GC-A act: -8; ALR H2O2 inh: 39; GC-B act: -2; HDAC3 inh: 0

How did COc1ccccc1N/N=C/c1c(CO)cnc(C)c1O do in these assays?
GC-A act: -6; ALR H2O2 inh: 100*; GC-B act: -7; HDAC3 inh: 4

How did Clc1cccc(N2CCN(Cc3nnc(-c4ccccc4)o3)CC2)c1 do in these assays?
GC-A act: -3; ALR H2O2 inh: 3; GC-B act: 4; HDAC3 inh: -4

Results for COc1cccc(NC(=O)NNC(=O)CCc2ccc(O)c(O)c2)c1 ?
GC-A act: -1; ALR H2O2 inh: 99*; GC-B act: -2; HDAC3 inh: -1

Results for COC(=O)[C@]12C[C@H](CC(=O)NCCCCc3ccccc3)C(=O)N(Cc3ccco3)C1=C[C@H](C(C)(C)C)O[C@@H]2C ?
GC-A act: -21; GC-B act: -18

How did Cc1ccn2cc(-c3cccc([N+](=O)[O-])c3)nc2c1 do in these assays?
GC-A act: 0; ALR H2O2 inh: 91*; GC-B act: -1; HDAC3 inh: -8

What do the screens show for `Cc1nc2sccn2c(=O)c1S(=O)(=O)Nc1ccc(N2CCN(C)CC2)cc1`?
GC-A act: 0; ALR H2O2 inh: 97*; GC-B act: 5

Results for CCCCCCCC(=O)N/N=C/c1ccco1 ?
GC-A act: 2; ALR H2O2 inh: 43; GC-B act: 1; HDAC3 inh: -1

How did COc1ccc(CCn2nnc3ccccc3c2=O)cc1OC do in these assays?
GC-A act: 0; GC-B act: 1

How did O=C(NCc1ccccc1)/C(=C\c1ccc(O)cc1)NC(=O)c1ccco1 do in these assays?
GC-A act: 3; ALR H2O2 inh: 97*; GC-B act: -1; HDAC3 inh: 0

Results for COc1ccc(CNC(=O)CC[C@H]2O[C@@H](n3cnc4c(NC(=O)c5ccccc5)ncnc43)[C@H](O)[C@@H]2O)cc1 ?
GC-A act: -1; GC-B act: -1

How did C[C@@H]1CN([C@H](C)CO)C(=O)CCCn2nncc2CO[C@@H]1CN(C)C(=O)c1ccncc1 do in these assays?
GC-A act: 0; GC-B act: -6

What do the screens show for `Cc1cc(Cl)ccc1OCc1nc(-c2ccc(O)cc2)n[nH]1`?
GC-A act: 2; ALR H2O2 inh: 98*; GC-B act: -11; HDAC3 inh: 16

What do the screens show for `O=C(N/N=C\c1cc(Br)cs1)c1ccncc1`?
GC-A act: 3; ALR H2O2 inh: 14; GC-B act: -4; HDAC3 inh: 1

What do the screens show for `CCCCCCCCN1C(=O)N2Cc3ccc(C)cc3C2CS1(=O)=O` (centres undefined)?
GC-A act: -1; GC-B act: 10

What do the screens show for `CCSc1nnc(-c2ccccc2N=Cc2c(C)[nH]n(-c3ccccc3)c2=O)c(=O)[nH]1`?
GC-A act: -2; ALR H2O2 inh: 95*; GC-B act: -2; HDAC3 inh: 7

What do the screens show for `CC1CCCC2(C1)NC(=S)N(c1ccccc1)N2` (centres undefined)?
GC-A act: 0; ALR H2O2 inh: 43; GC-B act: -2; HDAC3 inh: -1

Results for OC(CNCCN1CCNCC1)Cc1ccccc1 (centres undefined) ?
GC-A act: 0; GC-B act: 2

Results for CCOC(=O)C1CCCN(C(=S)NC2CCCC2)C1 (centres undefined) ?
GC-A act: -1; ALR H2O2 inh: -6; GC-B act: 1; HDAC3 inh: 5

How did O=C(CSc1nc(CCC2CCCC2)nc2ccccc12)NCc1ccc2c(c1)OCO2 do in these assays?
GC-A act: -7; ALR H2O2 inh: 100*; GC-B act: -1; HDAC3 inh: 5

What do the screens show for `CCCCN1CC(=O)N2[C@H](c3ccc(OC)cc3)[C@@H]3C(=O)N(CC)C(=O)[C@@H]3[C@]2(C)C1=O`?
HDAC3 inh: -1

What do the screens show for `O=[N+]([O-])c1ccc(S(=O)(=O)c2ccccc2)nc1`?
GC-A act: 17; ALR H2O2 inh: 98*; GC-B act: -1; HDAC3 inh: 1

What do the screens show for `Cc1ccc(CS/C(Nc2ccccc2C)=C(\C#N)C(N)=O)c(C)c1`?
GC-A act: -31; ALR H2O2 inh: 21; GC-B act: -12; HDAC3 inh: 8

What do the screens show for `Cc1cc(NS(=O)(=O)c2ccc(NC(=O)CSc3nc4ncccc4[nH]3)cc2)nc(C)n1`?
GC-A act: 4; ALR H2O2 inh: 99*; GC-B act: 3; HDAC3 inh: -11

Results for O=C(CCN1C(=O)/C(=C/c2cccs2)SC1=S)Nc1ccc(C(=O)O)c(O)c1 ?
GC-A act: 0; ALR H2O2 inh: 79*; GC-B act: -3; HDAC3 inh: 6

What do the screens show for `FC(F)(F)c1cnc(-c2cnc3c(-c4ccc(Cl)cc4)cnn3c2)c(Cl)c1`?
GC-A act: -2; ALR H2O2 inh: -1; GC-B act: -3; HDAC3 inh: 5

Results for CCOC(=O)c1ccc(NC(=O)CSc2nc(C)cc(=O)[nH]2)cc1 ?
ALR H2O2 inh: 99*; HDAC3 inh: 0

Results for CCc1nc(SCC(=O)Nc2ccc(C(=O)O)cc2)n[nH]1 ?
GC-A act: 3; ALR H2O2 inh: 99*; GC-B act: 3; HDAC3 inh: 8

How did S=C(NC1CC1)N1CCN(c2ccc(Cl)cc2)CC1 do in these assays?
GC-A act: 2; ALR H2O2 inh: 98*; GC-B act: 6; HDAC3 inh: 2

What do the screens show for `N#CC(C(=O)NC1CCCCC1)=C1CCCCCC1`?
GC-A act: -3; ALR H2O2 inh: -5; GC-B act: -5; HDAC3 inh: 4

What do the screens show for `COc1ccc(N=C(N(C)C)P(=O)(N(C)C)N(C)C)cc1`?
GC-A act: 2; ALR H2O2 inh: 99*; GC-B act: 1; HDAC3 inh: -1

How did C/C=C/c1ccc(O)c(OC)c1 do in these assays?
GC-A act: 4; GC-B act: -4; HDAC3 inh: 4

Results for C[C@@H]1O[C@@H](O[C@@H]2[C@@H](O)[C@H](OCCc3ccc(O)c(O)c3)O[C@H](CO)[C@H]2OC(=O)/C=C/c2ccc(O)c(O)c2)[C@H](O)[C@H](O)[C@H]1O ?
GC-A act: 1; ALR H2O2 inh: 98*; GC-B act: 10; HDAC3 inh: -3

From PubChem BioAssay
